Paper PMC7819943, “Rice protein-binding microarrays: a tool to detect cis-acting elements near promoter regions in rice”
Whole data set: some 39,000 sequences, median “fluorescence intensity (a.u.)” near 4,300, cut for the highest 2% near 39,000. For the sample, the highest values were picked, then their nearest neighbours and some sequences at random.

Target: T1, OsSMF1 (Oryza sativa, UniProt Q6ZLB0 1-436)
T1 sequence: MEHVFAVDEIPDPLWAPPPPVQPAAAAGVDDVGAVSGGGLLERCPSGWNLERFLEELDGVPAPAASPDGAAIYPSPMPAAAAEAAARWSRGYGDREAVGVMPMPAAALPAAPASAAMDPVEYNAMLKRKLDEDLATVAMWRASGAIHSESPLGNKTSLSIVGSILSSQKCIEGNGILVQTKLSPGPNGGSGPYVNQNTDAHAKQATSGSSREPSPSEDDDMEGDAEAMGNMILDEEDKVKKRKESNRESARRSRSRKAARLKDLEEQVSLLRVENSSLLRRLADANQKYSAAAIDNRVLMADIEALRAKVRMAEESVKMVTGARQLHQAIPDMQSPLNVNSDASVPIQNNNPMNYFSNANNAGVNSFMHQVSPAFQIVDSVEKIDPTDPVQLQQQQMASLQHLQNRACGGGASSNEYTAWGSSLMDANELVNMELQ
Experiment: protein-binding microarray (RPBM); PBS, 2% BSA, 51.3 ng/ul salmon testes DNA, 50 uM zinc acetate, 200 nM TF, 25 C, 1 h; high values mean tight binding
Details: protein: recombinant; tags: N-terminal polyhistidine and DsRed monomer fusion (pET32a); chain copies: 2; label: CyDye5-dUTP incorporated in the synthesized complementary strand; 3' TTTTT single-stranded linker to array surface; dsDNA, one strand shown
Method in brief: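 The binding signal is fluorescence intensity per feature, in arbitrary units, read on an Axon 4000B scanner. Polyhistidine- and DsRed-tagged transcription factors (N-terminal fusions) from E. coli BL21-CodonPlus were purified on Ni–NTA and applied at 200 nM for 1 h at 25 °C to a double-stranded, BSA-blocked custom Agilent array in buffer with 50 µM zinc acetate.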

Sequence	binding signal
AGGGATTATGTGTGTGTAAGATATTTGTGACTAGTTTATTCGGAGTCACCTAGTGCAG	3630 fluorescence intensity (a.u.)
TCTGTTAGTGTCATACTGTCATCGACATATAATATTCCCTCGGAGTCACCTAGTGCAG	42500 fluorescence intensity (a.u.)
GCGGAGGTCGACCTTGGCGAGGTCGTCCACGTCCGGGTGCCGGAGTCACCTAGTGCAG	3340 fluorescence intensity (a.u.)
GCCGCTTCGATGCTGGCGGCAGGGTGGGGCGGGGATGCCTCGGAGTCACCTAGTGCAG	6170 fluorescence intensity (a.u.)
CCTACCACTGTTGAGTAACCACGTCTTTCGACGTATGCAGCGGAGTCACCTAGTGCAG	6930 fluorescence intensity (a.u.)
CCCTTGTCCATCCGCCAACGCCACGTCACCTCCTCCGCTACGGAGTCACCTAGTGCAG	52100 fluorescence intensity (a.u.)
TCAGGATGACTCGAAGTCGAATCCGCGTAATACGCTGGCGCGGAGTCACCTAGTGCAG	3370 fluorescence intensity (a.u.)
CCGGTCGTCCGTCAGCATCCTCTCTTCCGTTGGTCATCCTCGGAGTCACCTAGTGCAG	4550 fluorescence intensity (a.u.)
TTGGCCACCTCCACCTCACTCGCATGAAGGCTAAGTGAGCCGGAGTCACCTAGTGCAG	4160 fluorescence intensity (a.u.)
ACACATGGAACTTGTGCCATATATCTGTAGGTGTGAAAATCGGAGTCACCTAGTGCAG	41300 fluorescence intensity (a.u.)
TTGAATGGTGATGTAACTTGCATGGTTCTACACTTGATGACGGAGTCACCTAGTGCAG	3610 fluorescence intensity (a.u.)
TACCAGTGTCACGCAGTGACGCAATGGATCATGCTATCCACGGAGTCACCTAGTGCAG	4450 fluorescence intensity (a.u.)
AATCATTTTATTTGACTAATACACGTCAGGATTGAATGAGCGGAGTCACCTAGTGCAG	4880 fluorescence intensity (a.u.)
ACACCCGTCCGTCCCGTCTCGTTCTGCGCCGTCTCGCCGGCGGAGTCACCTAGTGCAG	18700 fluorescence intensity (a.u.)
GCTGGCTGGATTGCCACGTGTATGTCACGTAGGATAAAACCGGAGTCACCTAGTGCAG	14300 fluorescence intensity (a.u.)
CGAGGATTTGAGATCTGAGATGGCACGGACACTAGACAACCGGAGTCACCTAGTGCAG	3440 fluorescence intensity (a.u.)
AAAGATCAGAGAGACTACTAATCCGGTTTATTTACTGGCACGGAGTCACCTAGTGCAG	44100 fluorescence intensity (a.u.)
TCAATGATATTTATGTGTGTGACATGTATGTCGAGTTCGTCGGAGTCACCTAGTGCAG	4360 fluorescence intensity (a.u.)
CCGGATATGTTCTCGTAGTTTATATACGTTCATGATGACACGGAGTCACCTAGTGCAG	3450 fluorescence intensity (a.u.)
CGGCATTATATACTAAAGAAAATGGAGGGAGTAGGAATCACGGAGTCACCTAGTGCAG	28700 fluorescence intensity (a.u.)
GGGGAGCTTTGCCCCTGCGCACACTTGTCACGCTCACGCACGGAGTCACCTAGTGCAG	3220 fluorescence intensity (a.u.)

Sequence	binding signal
TTTCTCCACGTCAGCGAAACCACCTATATATATACTGCCACGGAGTCACCTAGTGCAG	14300 fluorescence intensity (a.u.)
CCTTTTCCGCTTTAAAACACCACACAGTGACACACACACCCGGAGTCACCTAGTGCAG	5500 fluorescence intensity (a.u.)
GCGGGGTTGGAGGAGGAGGAGGTGGTGGTGGTGGTGGTGGCGGAGTCACCTAGTGCAG	4860 fluorescence intensity (a.u.)
AGTGCTAGTCATCACTGTATTAGATTTAGGAATCTCTTCTCGGAGTCACCTAGTGCAG	3600 fluorescence intensity (a.u.)
GGGCCCAGCAGGTTCCTAGTAGACTTCGTCGTAGTGGGACCGGAGTCACCTAGTGCAG	8310 fluorescence intensity (a.u.)
GCCACGTGGGATGAAGCCTAAGTCAACATCGCCACGTCAGCGGAGTCACCTAGTGCAG	43200 fluorescence intensity (a.u.)
GAGGGTTCTTGATGCGTGACCTGATGCGGGAGGCGTATTGCGGAGTCACCTAGTGCAG	39200 fluorescence intensity (a.u.)
TACGTGTGTTGATTTCCGTGACATATGCATAAATTTCTTTCGGAGTCACCTAGTGCAG	3530 fluorescence intensity (a.u.)
TCATTAACATCAATATGAATGTGAGAAATGCTAGAATGACCGGAGTCACCTAGTGCAG	3240 fluorescence intensity (a.u.)
CCCGCGCCGCGGCGGATCGATGGAGCTGTTCGAGCGCGCGCGGAGTCACCTAGTGCAG	3160 fluorescence intensity (a.u.)
GTTAATCTCAATAAAATACTTAGCTCCATAAATAATTTTGCGGAGTCACCTAGTGCAG	36700 fluorescence intensity (a.u.)
CATGTCGACATGTTCACAAGCGGTACCAAGAGTCAAGACACGGAGTCACCTAGTGCAG	45800 fluorescence intensity (a.u.)
AGCCTTGTCATGTAAACCTATCCTTTTGAGACACGTGCGTCGGAGTCACCTAGTGCAG	5780 fluorescence intensity (a.u.)
AAAATGGAGAGAAGAGGAAGGGACAGATGACGTGGCATCCCGGAGTCACCTAGTGCAG	48900 fluorescence intensity (a.u.)
GGATCCGGGCATCTGGCTGCCCCGCCGCCACTCCGCCTAGCGGAGTCACCTAGTGCAG	3330 fluorescence intensity (a.u.)
AAGAGGATCGCAATCGTGAAAACTTCGCAAGTGTTCAGAACGGAGTCACCTAGTGCAG	59100 fluorescence intensity (a.u.)
TTCGTCCGTGCGTGCGTGCGTGCGCGACTCGCTCTCACACCGGAGTCACCTAGTGCAG	10700 fluorescence intensity (a.u.)
CTGCGGTTGCATTGCATGGAGATGGACCCTCAACCAGCTACGGAGTCACCTAGTGCAG	3700 fluorescence intensity (a.u.)
CACTCTTTATTTTATTATGACTTGATTCGTCATCAAATGTCGGAGTCACCTAGTGCAG	3870 fluorescence intensity (a.u.)
TCTACTCCTAAATCCACATCATCTTTAGCAAAAGCAACAACGGAGTCACCTAGTGCAG	4670 fluorescence intensity (a.u.)
AAACAACCAACTTTGCCTGCAAAACGGCAAAGAGATTAACCGGAGTCACCTAGTGCAG	3920 fluorescence intensity (a.u.)
